Structures can show the parent of a compound that is named as a salt. ± gives the standard deviation.

This is an account of results in the supplement of paper PMC4709259.

The subject of this test is Jurkat. Briefly: mean cell size (FSC-A) relative to DMSO control (fraction of control); higher = larger cells. Conditions: 48 h. Put shortly:
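Jurkat cells at 600 cells/µl were incubated for 1 h and then treated for 48h with the Enzo Screen-Well FDA Approved Drug Library v2.0 at 25µM, with DMSO at 0.9% (v/v) final. Compounds that reduced counts below 20% of controls were retested in 10-fold dilutions down to 25nM. Cell count and mean cell size, taken as forward scatter area, were measured by flow cytometry relative to solvent-only controls. Each plate carried 6-12 controls, and values are means of 3 biological replicates.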
As to `C[N+]1(C)[C@@H]2C[C@@H](OC(=O)C(O)(c3cccs3)c3cccs3)C[C@H]1[C@@H]1O[C@@H]12` [Tiotropium Bromide Monohydrate] (concentration: 25 µM), the mean cell size came to 0.988 ± 0.036. For the compound `OCc1cc(C(O)CNCCCCCCOCCCCc2ccccc2)ccc1O` (stereo not given) [Salmeterol] (concentration: 25 µM), the mean cell size stood at 0.927 ± 0.023. In turn, `OCCN1CCN(CCCN2c3ccccc3Sc3ccc(Cl)cc32)CC1` [Perphenazine] (concentration: 2.5 µM) displayed a mean cell size of 1 ± 0.029.

For the compound `CNC(=C[N+](=O)[O-])NCCSCc1ccc(CN(C)C)o1` [Ranitidine·HCl] (concentration: 25 µM), the mean cell size was found to be 1 ± 0.049. `O=c1[nH]c(=O)n([C@H]2C[C@H](O)[C@@H](CO)O2)cc1F` [Floxuridine] (concentration: 25 nM) yielded a mean cell size of 1.06 ± 0.063.

For `CCN(Cc1ccncc1)C(=O)C(CO)c1ccccc1` (stereo not given) [Tropicamide] (concentration: 25 µM), the mean cell size came out at 0.973 ± 0.019.

As for `CN1CCN(CCCN2c3ccccc3Sc3ccc(C(F)(F)F)cc32)CC1` [Trifluoperazine·HCl] (concentration: 2.5 µM), the mean cell size turned out to be 1.072 ± 0.01. The result for `N=c1nc(N2CCCCC2)cc(N)n1O` [Minoxidil] (concentration: 25 µM) reads 1 ± 0.024; that for `CC(=O)c1ccc(S(=O)(=O)NC(=O)NC2CCCCC2)cc1` [Acetohexamide] (concentration: 25 µM), 1.02 ± 0.063. As for `CCC(=O)O[C@]1(C(=O)SCF)[C@H](C)C[C@H]2[C@@H]3C[C@H](F)C4=CC(=O)C=C[C@]4(C)[C@@]3(F)[C@@H](O)C[C@@]21C` [Fluticasone Propionate] (concentration: 25 µM), the mean cell size came out at 0.967 ± 0.015.
